A short description of experiment [1]: TOX21_p53_BLA_p3_viability: Viability Assessment in the Tox21 HCT-116 p53 Agonism Beta-lactamase Assay, Phase 3 (AID 2283593).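 Note: cells exposed to compound for 16 h before reading.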 A digest of the protocol: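 Cellular ATP was quantified by CellTiter-Glo luminescence, read after 30 min at room temperature. Beforehand, HCT116 cells (4000/well) received compound 5 h post-seeding, 217-fold diluted from DMSO, then incubated 16 h at 37C.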

Experiment [2] deals with Cellular tumor antigen p53 (Homo sapiens) (UniProt P04637). As to the kind of experiment: TOX21_p53_BLA_p3_ratio: Tox21 HCT-116 p53 Agonism Beta-lactamase Assay, Ratio, Phase 3 (AID 2283596). The method in brief: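 Cells were seeded at 4000/well, rested 5 h at 37C, then dosed with DMSO compound solutions (217-fold dilution) for 16 h. CCF4-AM substrate was loaded for 2 h at room temperature, and the 460/530 nm emission ratio was fitted for gain of signal versus DMSO.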

The target is the same in experiment [3]. As to the kind of experiment: TOX21_p53_BLA_p2_ratio: Tox21 HCT-116 p53 Agonism Beta-lactamase Assay, Ratio, Phase 2 (AID 2283592). A digest of the protocol:
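Ratio endpoint: beta-lactamase cleavage of CCF4-AM, blue (460 nm) over green (530 nm). HCT116 reporter line; 16 h treatment, 37C; substrate 2 h RT.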

For experiment [4] the target is unchanged. As to the kind of experiment: TOX21_p53_BLA_p4_ratio: Tox21 HCT-116 p53 Agonism Beta-lactamase Assay, Ratio, Phase 4 (AID 2283601). A digest of the protocol:
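Signal is the blue/green (460nm/530nm) ratio of cleaved versus uncleaved CCF4-AM substrate, read after 2 h substrate loading. Cells were HCT116 carrying the p53-responsive beta-lactamase reporter, dosed 16 h at 37C, 5% CO2; CellTiter-Glo measured in parallel.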

Experiment [5] has the same target. As to the kind of experiment: TOX21_p53_BLA_p5_ratio: Tox21 HCT-116 p53 Agonism Beta-lactamase Assay, Ratio, Phase 5 (AID 2283599). A digest of the protocol: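 Beta-lactamase reporter ratio (blue 460 nm over green 530 nm, 405 nm excitation) after 2 h CCF4-AM loading, in HCT-116 cells exposed 16 h at 37 C to compounds pinned at 217-fold dilution. Increases relative to DMSO baseline scored.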

Experiment [6] in a line: TOX21_p53_BLA_p5_viability: Viability Assessment in the Tox21 HCT-116 p53 Agonism Beta-lactamase Assay, Phase 5 (AID 2283600). The method in brief:
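Luciferase-coupled ATP quantitation of cells treated for 16 h (37C, 5% CO2) with test chemicals delivered in DMSO via a 217-fold dilution; 4000 cells/well; reagent incubated 30 min at room temperature before luminescence reading.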

The nature of experiment [7]: TOX21_p53_BLA_p4_viability: Viability Assessment in the Tox21 HCT-116 p53 Agonism Beta-lactamase Assay, Phase 4 (AID 2283597).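 Note: hits lower the luminescence signal meaning cytotoxicity.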 The method in brief: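 Cytotoxicity was inferred from loss of CellTiter-Glo luminescence. HCT116 cells had been dosed with compounds after 5 h plating, incubated 16 h at 37C and 5% CO2, and exposed to the CCF4-AM substrate for 2 h.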
A short description of experiment [8]: CCTE_Deisenroth_AIME_96WELL_CTox_Active: Cytotoxicity Assessment (CTOX) in CCTE's 96-well Estrogen Receptor Transactivation Assay with AIME metabolic competence (metabolism positive), Deisenroth Lab (AID 2284028). A digest of the protocol:
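Cytotoxicity in VM7Luc4E2 breast cells after 24 h exposure to medium from a 2 h metabolic pre-incubation with induced rat hepatic S9 in alginate microspheres; fluorescent live-cell protease readout, 10-point series 0.002–200 uM, n=4.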

The nature of experiment [9]: CCTE_Deisenroth_AIME_96WELL_CTox_Inactive: Cytotoxicity Assessment (CTOX) in CCTE's 96-well Estrogen Receptor Transactivation Assay without AIME metabolic competence (metabolism negative), Deisenroth Lab (AID 2284029). A digest of the protocol: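 Cytotoxicity in VM7Luc4E2 breast cells was scored as loss of fluorescent signal from a live-cell protease substrate 24 h after exposure, using bidirectional curve fitting. Test media came from a 2 h metabolism-negative pre-incubation (alginate-water, no hepatic S9) of compounds at 0.002-200 uM, with at least four replicates.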

Experiment [10] can be described thus: CCTE_Shafer_MEA_dev_firing_rate_mean: CCTE's Neural Network Formation Assay for Mean Firing Rate, Shafer Lab (AID 2284031; active = hit-call score of the fitted dose curve at least 0.9, where 1 is the maximum; inactive = score below 0.9). A digest of the protocol:
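Read-out: spike count/recording length, averaged over active electrodes, then AUC across days 5, 7, 9, 12. Rat cortical cultures on MEA; continuous 12-day exposure, media and treatment renewed DIV 5, 9; DMSO baseline.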

The nature of experiment [11]: CCTE_Shafer_MEA_dev_per_burst_spike_percent: CCTE's Neural Network Formation Assay for Percent of Spikes in a Burst, Shafer Lab (AID 2284032; active = hit-call score of the fitted dose curve at least 0.9, where 1 is the maximum; inactive = score below 0.9). A digest of the protocol: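 Value is trapezoidal AUC over recordings on days 5, 7, 9 and 12 of the well-mean fraction of spikes falling in single-electrode bursts; rat cortical cultures exposed continuously from plating, treatment renewed DIV 5 and 9, fitted downward against DMSO.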

The nature of experiment [12]: CCTE_Shafer_MEA_dev_active_electrodes_number: CCTE's Neural Network Formation Assay for Number of Active Electrodes, Shafer Lab (AID 2284040). The method in brief:
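Developing rat cortical networks on MEAs, exposed DIV 0–12. Value is the AUC of active-electrode counts (≥5 spikes/min) from days 5, 7, 9, 12, relative to DMSO.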

A short description of experiment [13]: CCTE_Shafer_MEA_dev_bursting_electrodes_number: CCTE's Neural Network Formation Assay for Number of Bursting Electrodes, Shafer Lab (AID 2284043). The method in brief:
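Number of electrodes reaching ≥1 burst every 2 min was recorded at DIV 5, 7, 9 and 12 and collapsed as trapezoidal area under the curve. Cultures were rat cortical neurons on MEA plates, dosed continuously from plating with medium and treatment refreshed on DIV 5 and 9.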

Experiment [14] can be described thus: CCTE_Shafer_MEA_dev_per_burst_interspike_interval: CCTE's Neural Network Formation Assay for Burst Interspike Interval, Shafer Lab (AID 2284044; active = hit-call score of the fitted dose curve at least 0.9, where 1 is the maximum; inactive = score below 0.9). The method in brief: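 Rat cortical primary cultures, 16 electrodes/well; compound from plating, renewed with full media change DIV 5 and 9. Spikes via adaptive detector; per-burst ISI well-mean over active bursting electrodes; AUC of DIV 5/7/9/12 recordings; loss-direction fit vs DMSO.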

A short description of experiment [15]: CCTE_Shafer_MEA_dev_burst_duration_mean: CCTE's Neural Network Formation Assay for Mean Burst Duration, Shafer Lab (AID 2284045; active = hit-call score of the fitted dose curve at least 0.9, where 1 is the maximum; inactive = score below 0.9). A digest of the protocol: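 Mean single-electrode burst duration (first to last spike), averaged over bursting electrodes per well, then integrated as area-under-curve across recordings at days 5, 7, 9 and 12. Rat cortical cultures on MEAs, compound present from plating, refreshed at feeds.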

Experiment [16] can be described thus: CCTE_Shafer_MEA_dev_interburst_interval_mean: CCTE's Neural Network Formation Assay for Mean Interburst Interval, Shafer Lab (AID 2284046; active = hit-call score of the fitted dose curve at least 0.9, where 1 is the maximum; inactive = score below 0.9;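 note: well-mean interburst interval of bursting electrodes as AUC over four recording days; curve fitted for decrease in interburst interval relative to DMSO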). A digest of the protocol:
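Recordings on days 5, 7, 9 and 12 give well-mean interburst interval across actively bursting electrodes, summarized as area under the curve. Cultures: rat cortical neurons, continuous exposure from day 0, compound renewed at feeds; decrease analyzed versus DMSO.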

Experiment [17] in a line: CCTE_Shafer_MEA_dev_network_spike_number: CCTE's Neural Network Formation Assay for Number of Network Spikes, Shafer Lab (AID 2284048; active = hit-call score of the fitted dose curve at least 0.9, where 1 is the maximum; inactive = score below 0.9;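 note: synchronized bursts across electrodes counted on days 5 7 9 12 and integrated as AUC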). A digest of the protocol:
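Number of network spikes (coordinated firing across electrodes) recorded on days 5, 7, 9 and 12 and summarised as area under the curve. Rat cortical cultures on MEA, continuous compound exposure with full medium/treatment exchange at DIV 5 and 9.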

Experiment [18] in a line: CCTE_Shafer_MEA_dev_network_spike_peak: CCTE's Neural Network Formation Assay for Mean Number of Electrodes in Network Spike, Shafer Lab (AID 2284049; active = hit-call score of the fitted dose curve at least 0.9, where 1 is the maximum; inactive = score below 0.9). A digest of the protocol: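 Rat cortical primary culture, 1.5 x 10^5 cells/well, 48-well MEA (16 electrodes/well). Dosing day 0 through DIV 12, full media/compound exchange DIV 5, 9. AxIS adaptive spike detection; AUC over days 5/7/9/12; loss-of-signal vs DMSO.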

Experiment [19] is described as follows: CCTE_Shafer_MEA_dev_spike_duration_mean: CCTE's Neural Network Formation Assay for Mean Spike Duration, Shafer Lab (AID 2284051; active = hit-call score of the fitted dose curve at least 0.9, where 1 is the maximum; inactive = score below 0.9). A digest of the protocol:
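Primary rat cortical neurons on 16-electrode MEA wells (PEI-coated, laminin in plating drop), exposed from plating through DIV 12 with compound renewed at DIV 5 and 9. Mean network-spike duration recorded DIV 5, 7, 9, 12; trapezoidal AUC across days, DMSO baseline.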

The nature of experiment [20]: CCTE_Shafer_MEA_dev_per_network_spike_spike_number_mean: CCTE's Neural Network Formation Assay for Mean Number of Spikes in a Network Spike, Shafer Lab (AID 2284053; active = hit-call score of the fitted dose curve at least 0.9, where 1 is the maximum; inactive = score below 0.9). The method in brief: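 Primary rat cortical neurons on 48-well, 16-electrode MEA plates were exposed from plating to DIV 12, with dosing renewed on DIV 5 and 9. Spikes per network spike (0.05 s peak window) were recorded on DIV 5, 7, 9 and 12 and collapsed as trapezoidal AUC versus DMSO.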

Experiment [21] can be described thus: CCTE_Shafer_MEA_dev_per_network_spike_spike_percent: CCTE's Neural Network Formation Assay for Percent of Spikes in a Network Spike, Shafer Lab (AID 2284054; active = hit-call score of the fitted dose curve at least 0.9, where 1 is the maximum; inactive = score below 0.9). The method in brief:
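Metric: fraction of spikes falling in a 0.05 s window at network-spike peaks. Recordings were made on days 5, 7, 9 and 12 and collapsed by trapezoidal AUC. Cultures were rat cortical neurons on MEA plates, dosed continuously from plating, re-dosed at media changes.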

The nature of experiment [22]: CCTE_Shafer_MEA_dev_LDH: CCTE's Lactate Dehydrogenase Assay for Cytotoxicity in the Neural Network Formation Assay, Shafer Lab (AID 2284068).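 Note: exposure for twelve days from plating with re-dosing on DIV 5 and 9.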 The method in brief: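 Primary rat cortical neurons were plated on PEI/laminin MEA plates and exposed from day 0 for twelve days, with compound renewed at DIV 5 and 9. Cytotoxicity was determined by spectrophotometric LDH assay relative to DMSO.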

Experiment [23] can be described thus: CCTE_Shafer_MEA_dev_AB: CCTE's Alamar Blue Assay for Cytotoxicity in the Neural Network Formation Assay, Shafer Lab (AID 2284083).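 Note: twelve days of exposure from plating with re-dosing on DIV 5 and 9.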 The method in brief:
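Primary rat cortical neurons on PEI-coated 48-well MEA plates, 1.5 x 10^5 cells/well in laminin drop; compound exposure from day 0 of plating for twelve days, renewed at medium changes on DIV 5 and 9. Viability read as resazurin reduction by fluorescence, relative to DMSO.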

The nature of experiment [24]: CCTE_Shafer_MEA_dev_mutual_information_norm: CCTE's Neural Network Formation Assay for Mutual Information Normalization, Shafer Lab (AID 2284091; active = hit-call score of the fitted dose curve at least 0.9, where 1 is the maximum; inactive = score below 0.9). The method in brief:
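Shared information across electrodes, tracked on days 5, 7, 9 and 12 of network development and collapsed as trapezoidal area under the curve. Rat cortical cultures were treated continuously from plating, with treatment renewed at feeds on DIV 5 and 9; DMSO baseline, negative-direction fit.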

Experiment [25] in a line: CCTE_Shafer_MEA_dev_correlation_coefficient_mean: CCTE's Neural Network Formation Assay for Mean Correlation Coefficient, Shafer Lab (AID 2284093; active = hit-call score of the fitted dose curve at least 0.9, where 1 is the maximum; inactive = score below 0.9). The method in brief: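 Spontaneous activity recorded on days 5, 7, 9 and 12 post-plating; pairwise spike correlations are averaged across active electrodes and collapsed to an area-under-curve. Rat cortical cultures are dosed from plating through 12 days, with compound renewed at media changes.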

Each structure is given as a SMILES string. Results filed as inconclusive are left out. The source made the active and inactive calls. Rule for the calls, unless noted: active = hit-call score of the fitted dose curve at least 0.9, where 1 is the maximum; inconclusive = response in the unintended direction; inactive = score below 0.9.

Chain of Cellular tumor antigen p53 (Homo sapiens) (P04637 whole entry, looked up): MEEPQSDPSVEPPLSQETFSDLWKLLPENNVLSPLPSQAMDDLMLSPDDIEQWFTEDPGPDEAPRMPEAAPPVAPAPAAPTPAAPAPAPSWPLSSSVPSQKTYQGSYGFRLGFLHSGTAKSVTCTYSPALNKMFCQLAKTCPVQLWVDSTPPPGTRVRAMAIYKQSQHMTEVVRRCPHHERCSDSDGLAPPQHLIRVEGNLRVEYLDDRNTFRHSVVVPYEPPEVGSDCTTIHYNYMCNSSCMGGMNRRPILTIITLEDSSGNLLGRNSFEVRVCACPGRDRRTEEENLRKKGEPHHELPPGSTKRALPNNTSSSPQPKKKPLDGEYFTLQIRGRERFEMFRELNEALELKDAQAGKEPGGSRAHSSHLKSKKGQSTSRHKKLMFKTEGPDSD

In the case of `CC(=O)OCC(C)C`, the outcome in [1] and in [2] was inactive.

Regarding `O=Cc1ccc(C(=O)O)cc1`, the result in [3] and in experiment [4] was inactive.

Regarding `C[C@](N)(Cc1ccc(O)cc1)C(=O)O`, the molecule was classed as inactive in experiment [1], in experiment [2], in experiment [5] and in [6].

Turning to `CCCCNC(=O)NCCCC`, the molecule was classed as inactive in experiment [1], in experiment [2], in [7], in experiment [5] and in experiment [4].

Consider `Cn1cnc2ncnc(N)c21`, for which the molecule was called inactive in experiment [1], in experiment [2], in [5], in experiment [6] and in experiment [4].

`CCCCCCCCCCCCCCCC(=O)O[C@@H]1CC(C)=C(/C=C/C(C)=C/C=C/C(C)=C/C=C/C=C(C)/C=C/C=C(C)/C=C/C2=C(C)C[C@@H](OC(=O)CCCCCCCCCCCCCCC)CC2(C)C)C(C)(C)C1`: the AC50 in [1] was 36.2 µM (active). Besides, the outcome in experiment [2], in experiment [7] and in [4] was inactive.

As to `CC(=O)c1ccc(C(C)=O)cc1`, the outcome in experiment [1], in experiment [2], in [5] and in experiment [6] was inactive.

As to `O=C(O)c1ccc(NC(=O)[C@H](Cc2ccc(O)cc2)NC(=O)c2ccccc2)cc1`, the molecule was classed as inactive in experiment [1], in experiment [2], in experiment [6] and in [4].

`Nc1nc(NC2CC2)c2ncn([C@H]3C=C[C@@H](CO)C3)c2n1`: the molecule was classed as inactive in experiment [1], in experiment [2], in [5] and in [6].

Turning to `CN[C@@H]1[C@@H](O)[C@@H](O[C@@H]2[C@@H](O)[C@H](O[C@H]3O[C@H](CN)[C@@H](O)[C@H](O)[C@H]3O)[C@@H](N)C[C@H]2NC(=O)C(O)CN)OC[C@]1(C)O` (some centres undefined), the call in [1], in [2], in experiment [7] and in experiment [4] was inactive.

In the case of `CC(C(=O)O)c1ccc2c(c1)Cc1cccnc1O2` (centres undefined), the molecule was classed as inactive in [1], in [2], in [5] and in experiment [6].

For `c1ccc2c(c1)ccc1c3ccccc3ccc21`, the molecule was called inactive in [1], in [2], in experiment [5], in experiment [4], in [8] and in experiment [9]. The outcome in experiment [10], in experiment [11], in experiment [12], in experiment [13], in experiment [14] and in [15] was inactive. Moreover, the call in experiment [16], in experiment [17], in [18], in [19], in [20] and in experiment [21] was inactive. Also, the result in experiment [22], in [23], in [24] and in experiment [25] was inactive.

On to `Cc1cc([N+](=O)[O-])ccc1N`, for which the outcome in [1], in [2], in [7], in experiment [5] and in experiment [4] was inactive.

The values are drawn from PubChem BioAssay (EPA / NIEHS).
